High-throughput results (PubChem BioAssay)
IDE exosite inh: exo-site inhibitors of human insulin-degrading enzyme | P14735 | purified IDE, FL-6b probe fluorescence polarization; stronger effect = lower value | z-score at 20 µM | 6.3% of 17,000 active | AID 1259349;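 active means z-score of -3 or lower, meaning strong loss of probe binding signal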;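 further: His-tagged human IDE residues 42-1019 made in E. coli with 30 nM FL-6b probe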
Hits are given with their value. This excerpt belongs to a sample that is enriched for hits.

Screening O=C(C[C@H]1CC[C@@H]2[C@H](COC[C@H](O)CN2Cc2nccs2)O1)N1CCC(Cc2ccccc2)CC1 returned IDE exosite inh inactive.
For COc1cccc(-c2ccc([C@@H]3[C@H]4CN(C(=O)NC(C)C)CCCCN4[C@H]3CO)cc2)c1 the results were IDE exosite inh -8.
For C/C=C/c1ccccc1[C@H]1[C@@H](CO)N(C(=O)NC2CCCCC2)[C@H]1C#N the results were IDE exosite inh inactive.
Screening Cc1ccccc1-c1ccc([C@@H]2[C@@H](CO)N3CCCCN(C(=O)CN4CCOCC4)C[C@@H]23)cc1 returned IDE exosite inh -8.
`CCS(=O)(=O)N1CCCCN2[C@@H](CO)[C@@H](c3ccc(-c4ccccc4C)cc3)[C@@H]2C1` gave IDE exosite inh -14.5.
Screening CCCNC(=O)N1C[C@H]2[C@@H](c3ccccc31)[C@H](CO)N2C(=O)CN1CCOCC1 returned IDE exosite inh inactive.
COc1cccc(-c2ccc([C@@H]3[C@@H](CO)N4CCCCN(C(=O)c5ccc6c(c5)OCO6)C[C@@H]34)cc2)c1 was read as IDE exosite inh inactive.
For COCC(=O)N1CCCCN2[C@@H](CO)[C@H](c3ccc(-c4cccc(C)c4)cc3)[C@@H]2C1 the results were IDE exosite inh -3.1.
O=C(Cc1ccccn1)N1CC(=O)N2[C@@H](CO)[C@@H](c3ccc(C#CC4CCCCC4)cc3)[C@@H]2C1 was read as IDE exosite inh inactive.
Screening Cc1ccccc1S(=O)(=O)N1CCCCN2[C@@H](CO)[C@@H](c3ccc(-c4cncnc4)cc3)[C@@H]2C1 returned IDE exosite inh -4.3.
For C[C@@H]1CN([C@@H](C)CO)C(=O)c2c(c3ccccc3n2C)-c2ccccc2CO[C@@H]1CN(C)C(=O)Nc1ccc2c(c1)OCO2 the results were IDE exosite inh inactive.
Screening Cc1ccccc1S(=O)(=O)N1CCCCN2[C@H](CO)[C@H](c3ccc(-c4cccnc4)cc3)[C@H]2C1 returned IDE exosite inh inactive.
`CCC(=O)N1[C@H](CO)[C@H](c2ccc(-c3ccccc3OC)cc2)[C@@H]1CNC(C)=O` gave IDE exosite inh -15.
CCCN1C[C@@H](C)[C@H](OC)CN(C)C(=O)c2cc(NC(=O)Nc3cccc(F)c3)ccc2OC[C@@H]1C was read as IDE exosite inh inactive.
`OC[C@H]1[C@H](c2ccc(-c3ccc(F)cc3)cc2)[C@H]2CN(Cc3cccnc3)CCCCN21` gave IDE exosite inh inactive.
`CN(C)CC(=O)NC[C@H]1N[C@@H](CO)[C@H]1c1ccc(-c2cccc(C#N)c2)cc1` gave IDE exosite inh inactive.
COCC(=O)N(C[C@@H]1N[C@@H](CO)[C@@H]1c1ccc(-c2ccccc2)cc1)C(C)C was read as IDE exosite inh inactive.
`O=C(NC1CCCC1)N1CC(=O)N2[C@H](CO)[C@H](c3ccc(-c4cccnc4)cc3)[C@H]2C1` gave IDE exosite inh inactive.
For CCCC#Cc1ccc([C@H]2[C@H]3CN(C(=O)NC4CCCC4)CCCCN3[C@H]2CO)cc1 the results were IDE exosite inh inactive.
For COCC(=O)N1CC(=O)N2[C@@H](CO)[C@H](c3ccc(C#Cc4cccc(OC)c4)cc3)[C@@H]2C1 the results were IDE exosite inh -5.
For CCCC(=O)Nc1ccc2c(c1)OC[C@H](C)N(CC1CCOCC1)C[C@H](C)[C@@H](OC)CN(C)C2=O the results were IDE exosite inh inactive.
Screening CCC(=O)N1[C@H](CO)[C@H](c2ccc(-c3cccc(F)c3)cc2)[C@@H]1CNC(C)=O returned IDE exosite inh inactive.
Screening CCCNC(=O)N1C[C@H]2[C@@H](c3ccccc31)[C@@H](CO)N2Cc1cccc(OC)c1 returned IDE exosite inh inactive.
For CC(C)(O)C#Cc1ccc([C@@H]2[C@@H](CO)N3CCCCN(C(=O)c4cccnc4)C[C@@H]23)cc1 the results were IDE exosite inh inactive.
O=C(CN1CCOCC1)N1CCCCN2[C@H](C1)[C@H](c1ccc(C#Cc3ccccc3F)cc1)[C@@H]2CO was read as IDE exosite inh -6.1.
CC(=O)NC[C@@H]1[C@H](c2ccc(-c3ccccc3)cc2)[C@@H](CO)N1C(=O)C1CC1 was read as IDE exosite inh inactive.
`COC(=O)C[C@H]1CC[C@@H]2[C@@H](COc3ccc(NS(=O)(=O)c4ccc(C)cc4)cc3C(=O)N2C)O1` gave IDE exosite inh inactive.
O=C(c1ccc2c(c1)OCO2)N1CC(=O)N2[C@H](CO)[C@H](c3ccc(C#CC4CCCC4)cc3)[C@@H]2C1 was read as IDE exosite inh inactive.
Screening Cc1ccccc1S(=O)(=O)N1CCCCN2[C@@H](CO)[C@H](c3ccc(-c4cncnc4)cc3)[C@@H]2C1 returned IDE exosite inh inactive.
O=C(C1CC1)N1CC(=O)N2[C@H](C1)[C@H](c1ccc(C#CCc3ccccc3)cc1)[C@@H]2CO was read as IDE exosite inh -4.6.
COc1ccc2c3c([nH]c2c1)[C@H](CO)N(C)CC31CCN(C(=O)c2ccccc2F)CC1 was read as IDE exosite inh inactive.
O=C(NC1CCCC1)N1CC(=O)N2[C@H](CO)[C@@H](c3ccc(-c4ccc(F)cc4)cc3)[C@H]2C1 was read as IDE exosite inh inactive.
`COc1ccccc1NC(=O)N1C[C@H](O)COC[C@@H]2O[C@H](CC(=O)NCCc3ccncc3)CC[C@H]21` gave IDE exosite inh inactive.
Screening N#C[C@H]1[C@H](c2ccc(-c3cccnc3)cc2)[C@H](CO)N1C(=O)C1CC1 returned IDE exosite inh inactive.
`COc1ccccc1-c1ccc([C@@H]2[C@@H](C#N)N(C(=O)C3CCCCC3)[C@@H]2CO)cc1` gave IDE exosite inh -13.8.
Screening COc1cccc(S(=O)(=O)N2CCCCN3[C@H](CO)[C@@H](c4ccc(C#CC5CC5)cc4)[C@@H]3C2)c1 returned IDE exosite inh inactive.
For OC[C@@H]1[C@@H](c2ccc(C#Cc3ccccc3F)cc2)[C@@H]2CN(CC3CCOCC3)CCCCN12 the results were IDE exosite inh inactive.
`O=C(Nc1ccc(F)cc1)N1CC(=O)N2[C@H](CO)[C@H](c3ccc(-c4ccc(F)cc4)cc3)[C@@H]2C1` gave IDE exosite inh inactive.
For COCC(=O)N1CC(=O)N2[C@H](CO)[C@H](c3ccc(C#CC4CC4)cc3)[C@H]2C1 the results were IDE exosite inh inactive.
Screening Cc1ccccc1-c1ccc([C@H]2[C@H]3CN(C(=O)Nc4ccccc4)CCCCN3[C@H]2CO)cc1 returned IDE exosite inh inactive.
`COCC(=O)N1CC2(C1)CN(Cc1ccccc1F)[C@H](CO)c1[nH]c3cc(OC)ccc3c12` gave IDE exosite inh inactive.
COc1ccc(CN2CC3(CN(C(=O)Cc4ccccc4)C3)c3c([nH]c4cc(OC)ccc34)[C@@H]2CO)cc1 was read as IDE exosite inh inactive.
COc1ccc(-c2ccc([C@H]3[C@H](CO)N4C(=O)CN(C(=O)C5CCCC5)C[C@@H]34)cc2)cc1 was read as IDE exosite inh inactive.
OC[C@@H]1[C@H](c2ccc(-c3ccc(F)cc3)cc2)[C@@H]2CN(Cc3cccnc3)CCCCN12 was read as IDE exosite inh inactive.
Screening O=C(C[C@@H]1C[C@@H]2c3cc(NC(=O)C4CCOCC4)ccc3O[C@@H]2[C@H](CO)O1)NCCN1CCCCC1 returned IDE exosite inh inactive.
Screening CCC(=O)N1[C@@H](CO)[C@@H](c2ccc(-c3cccnc3)cc2)[C@@H]1CN(CC)C(C)=O returned IDE exosite inh inactive.
For C[C@H]1CN([C@@H](C)CO)C(=O)c2cccc(NS(C)(=O)=O)c2O[C@@H]1CN(C)Cc1ccc(-c2ccccc2)cc1 the results were IDE exosite inh inactive.
